The panel holds about 83,000 compounds, 20% with a hit somewhere; the sample as a whole holds those more often.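 Treatment: one concentration, 48 hours, 96-well format. Scoring: percent growth, with anything below 10 considered active.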 Calls of active or inactive are those of the source.

The experiment has as its system HL-60(TB) leukemia. Put plainly: NCI-60 one-dose screen, 48 h (100 = growth as untreated, 0 = no growth, -100 = all killed). Particulars: 10 µM unless noted.
With `Cc1cc(=O)oc2c1ccc1oc(C(=O)c3ccccc3)c(C)c12`, the growth is 75.2% (inactive).

In the case of `C=C(C)[C@@H]1CC[C@]2(COC(=O)c3ccccc3C(=O)O)CC[C@]3(C)[C@H](CC[C@@H]4[C@@]5(C)CCCNC(C)(C)[C@@H]5CC[C@]43C)[C@@H]12`, the growth is 6.45% (active).

For the compound `CC(=O)Nc1ccc2c(c1)/C(=C\C=C/c1ccc([N+](C)(C)C)cc1)c1ccccc1-2`, the growth was 43.7% (inactive).

Regarding `O=C(Nc1ccc2ncnc(Nc3ccc(Oc4cccc(F)c4)c(Cl)c3)c2c1)c1ccc(CN2CCOCC2)cc1`, the growth is -11.3% (active).

`Cc1cc(=O)oc2cc(Oc3nc(-c4ccccc4)cn4c(-c5ccccc5)cnc34)ccc12`: the growth is 85.2% (inactive).

Regarding `CC(=O)N1N=C(c2ccc(Cl)cc2)CC1c1sc(Cl)nc1Cl` (stereo not given), the growth was 89.5% (inactive).

As to `C1=C(Cc2ccccc2)n2cnc3ncnc(c32)S1`, the growth is 75.1% (inactive).

In the case of `CCn1c(=O)n(C)c2c(=O)n(C)c(=O)n(C)c21`, the growth was 101% (inactive).

As for `O[C@H]1CO[C@H]2[C@@H]1OC[C@@H]2Oc1ccc(Nc2ccnc(Nc3ccc(O[C@H]4CO[C@H]5[C@@H]4OC[C@@H]5O)c(Cl)c3)n2)cc1Cl`, the growth is -7.8% (active).

As for `O=C(/C=C/c1ccc(Cl)cc1)c1ccc(-n2cc(CN3CCN(c4cc5c(cc4F)c(=O)c(C(=O)O)cn5C4CC4)CC3)nn2)cc1`, the growth was 99% (inactive).

On to `CCCCn1c(-c2ccc(C(=O)O/N=C(\N)c3ccc4c(c3)OCO4)cc2)nc(-c2ccccc2)c1-c1ccccc1`, for which the growth was -52.4% (active).

`Cc1cc(C)c(O)c(CNCCCNCc2cc(C)cc(C)c2O)c1`: the growth was 48.6% (inactive).

As to `N=C1N=C(N)CS1`, the growth is 112% (inactive).

Consider `C#CC[C@@H]1C[C@]2(C)[C@H]3CC[C@@H]4[C@H]5C(C(=C)C)CC[C@]5(C(=O)NCCN(CCN)CCN)CC[C@@]4(C)[C@]3(C)CC[C@H]2C(C)(C)[C@H]1OC(C)=O` (stereo not given in full), for which the growth is 41.5% (inactive).

On to `CCCCCCCCOC(=O)c1ccccn1`, for which the growth is 119% (inactive).

As to `CCOC(=O)Oc1c(OC)cc(C(=O)c2ccc(OC)c(OC(=O)CCl)c2OC)cc1OC`, the growth is -30.9% (active).

With `NS(=O)(=O)c1ccc(Br)cc1`, the growth is 96.2% (inactive).

For `O=C(/C=C/c1cccc(Cl)c1)c1ccc(Nc2nc(Nc3ccc(F)cc3)nc(Nc3ccc(Cl)cc3)n2)cc1`, the growth was 52.8% (inactive).

Regarding `NC(CO)(CO)c1ccccc1`, the growth was 119% (inactive).

`CC(C)(C)c1ccc(C(=O)Nc2sc3cc(O)ccc3c2C(N)=O)cc1`: the growth was 43.3% (inactive).

For `COc1cc2oc(-c3ccc(NC(=O)c4ccccc4)cc3)cc(=O)c2c(OC)c1OC`, the growth was 100% (inactive).

`COc1ccc(NC(=O)c2ccc(C(F)(F)F)nc2Nc2ccc(Cl)cc2C)cc1Cl`: the growth was 4.78% (active).

Take `Cc1ccc(N2C3c4ccccc4N(S(=O)(=O)c4ccc(C)cc4)C2c2ccccc2N3S(=O)(=O)c2ccc(C)cc2)cc1`: the growth was 80.5% (inactive).

For the compound `CCC1CCc2nc3sc(C(=O)Nc4cccc(C)c4)c(N)c3cc2C1` (stereo not given), the growth is 55.7% (inactive).

Regarding `COc1ccc2c(c1)c(-c1nc(-c3c[nH]c4ccncc34)cs1)cn2C`, the growth was -61.5% (active).

Consider `O=C(Nc1ccc2c(c1)OCCO2)C(=O)c1c[nH]c2ccccc12`, for which the growth is 13.7% (inactive).

With `Oc1c(I)cc(-c2nc3ccccc3s2)cc1CN(Cc1ccccn1)Cc1ccccn1`, the growth is 2.06% (active).

Turning to `COc1ccccc1-n1c(-c2cc(O)ccc2C)cn2c3c(=O)[nH]c(=O)n(C)c3nc12`, the growth was 110% (inactive).

On to `COc1ccccc1/C=C/C1=C(C)CCC(c2ccccc2OC)C1C` (stereo not given), for which the growth was -41.1% (active).

Consider `COc1cccc(/C=C2\COc3ccc(O)c(O)c3C2=O)c1OC`, for which the growth is -24.4% (active).

For the compound `Cc1cc(NC(=O)c2ccccc2)c(Cl)cc1N`, the growth is 54.7% (inactive).

As to `COc1ccc(NC(=O)c2sc3nc4c(cc3c2N)CCCC4)cc1`, the growth is -14.6% (active).

In the case of `COc1ccc2c3c([nH]c2c1)C(=O)c1nc(C)ccc1C3=O`, the growth was 59% (inactive).

For the compound `O=C(O)CCC(=O)c1ccc(C2CCCCCC2)cc1`, the growth was 107% (inactive).

As for `O=C(NCCNc1nccc(-c2c(-c3cccc(O)c3)nc3sccn23)n1)c1ccc(N2CCOCC2)c(C(F)(F)F)c1`, the growth was 113% (inactive).

Regarding `CC(=O)C1=C(O)C=C2Oc3c(C(=O)/C=C/c4cc(C(F)(F)F)cc(C(F)(F)F)c4)c(O)c(C)c(O)c3[C@]2(C)C1=O`, the growth is -35.2% (active).

Consider `Cc1ccc2c(O)c(O)cc(NC(C)CCCN)c2n1` (stereo not given), for which the growth is 28.3% (inactive).

For the compound `O=C(Nc1cc(=O)[nH]c(=O)[nH]1)C(Cl)Cl`, the growth was 99.4% (inactive).

`CNC(=O)c1c(NC(=O)c2ccc(C(C)C)cc2)sc2c(CN(C)C)c(O)ccc12`: the growth was 85.9% (inactive).

For the compound `CSc1cnc2ccccc2n1`, the growth is 90.3% (inactive).

Source of the values: PubChem BioAssay (NCI).
